Laboratory results taken from PubChem BioAssay AID894 (National Center for Advancing Translational Sciences (NCATS), 2007).
In all, about 150,000 compounds went through this assay and about 6,500 (4.3%) were called active. Not shown: some 12% with an inconclusive outcome. Calls come from the whole dose curve; as a rule, active = well fitted inhibition curve with a large enough effect (not every such curve was filed as active); inconclusive = small, poorly fitted or top-dose-only effect, or another doubt; inactive = no such curve, though single readings can be large or run the other way. The sample as a whole holds a higher share of actives than the screen did.

These molecules were tested against 15-hydroxyprostaglandin dehydrogenase [NAD(+)] (Homo sapiens) (UniProt P15428) (assay: qHTS Assay for Inhibitors of HPGD (15-Hydroxyprostaglandin Dehydrogenase)). Conditions: purified HPGD, NADH fluorescence kinetic, PGE2 substrate; activity change, negative = inhibition: active compounds read low.
Excerpt: Human 15-Hydroxyprostaglandin dehydrogenase (HPGD) catalyzes the inactivation of prostaglandin E2, and plays a major role in cancer biology by antagonizing the oncogenic potential of cyclooxygenase type 2 (COX2). Assays are available, based on absorbance/fluorescence increase of NADH with the substrate 15-OH prostaglandin E2. References 1. Myung SJ, Rerko RM, Yan M, Platzer P, Guda K, Dotson A, Lawrence E, Dannenberg AJ, Lovgren AK, Luo G, Pretlow TP, Newman RA, Willis J, Dawson D, Markowitz SD. 15-Hydroxyprostaglandin dehydrogenase is an in vivo suppressor of colon tumorigenesis. […] 2. Yan M, Rerko RM, Platzer P, Dawson D, Willis J, Tong M, Lawrence E, Lutterbaugh J, Lu S, Willson JK, Luo G, Hensold J, Tai HH, Wilson K, Markowitz SD. 15-Hydroxyprostaglandin dehydrogenase, a COX-2 oncogene antagonist, is a TGF-beta-induced suppressor of human gastrointestinal cancers. Proc Natl Acad Sci U S A. 2004 Dec 14;101(50):17468-73. 3. Yang L, Amann JM, Kikuchi T, Porta R, Guix M, Gonzalez A, Park KH, Billheimer D, Arteaga CL, Tai HH, Dubois R, Carbone DP, Johnson DH. Inhibition of Epidermal Growth Factor Receptor Signaling Elevates 15-Hydroxyprostaglandin Dehydrogenase in Non-Small-Cell Lung Cancer. Cancer Res. 2007 Jun 15;67(12):5587-5593. Inhibition of HPGD activity was screened by utilizing prostaglandin as an electron donor and NAD+ as an electron acceptor/cofactor. An increase in the fluorescence intensity due to conversion of NAD+ to NADH was used to measure the enzyme activity. NIH Chemical Genomics Center [NCGC] Structural Genomics Consortium [SGC]
Buffer: 50 mM Tris-HCl, 0.01% Tween 20, pH 8. Enzyme Buffer: 50 mM Tris-HCl, 0.5 mM NAD+ and 0.01% Tween 20, pH 8. Reagents/Controls: Buffer in columns 3 and 4 as negative control (no enzyme). Substrate/cofactor solution: 1 mM NAD+ and 30 uM prostaglandin (Sigma, prostaglandin E2, # P5640) final concentrations dispensed throughout the plate. Enzyme: 20 nM HPGD final concentration in columns 1, 2, 5-48. Column 1 and 2 is neutral (100% activity). A titration of control inhibitor GW5074 (G6416 Sigma-Aldrich, St. Louis, MO) top concentration 10 mM in DMSO, then 1:2 dilution for a total of 16 concentrations in duplicate) was pin-transferred into column 2. Assay Steps: Three uL of enzyme were dispensed to 1536-well Greiner black solid bottom plates. Compounds and control inhibitor (23 nL) were transferred via Kalypsys PinTool. The plates were incubated for 15 min at room temperature, and then 1 uL of substrate/cofactor solution was added to start the reaction. The plates were immediately transferred to and read 5 times every 30 seconds on ViewLux High-throughput CCD imager (Perkin-Elmer) using 360 nm excitation and 450 nm emission fluorescence protocol. The fluorescence intensity difference between the last and the first time points was used to compute reaction progress.
% is set by controls: 0 for no effect and ±100 for the full control effect; potency is the fitted concentration of half-maximal effect.

Chain of 15-hydroxyprostaglandin dehydrogenase [NAD(+)] (Homo sapiens) (P15428 whole entry, looked up): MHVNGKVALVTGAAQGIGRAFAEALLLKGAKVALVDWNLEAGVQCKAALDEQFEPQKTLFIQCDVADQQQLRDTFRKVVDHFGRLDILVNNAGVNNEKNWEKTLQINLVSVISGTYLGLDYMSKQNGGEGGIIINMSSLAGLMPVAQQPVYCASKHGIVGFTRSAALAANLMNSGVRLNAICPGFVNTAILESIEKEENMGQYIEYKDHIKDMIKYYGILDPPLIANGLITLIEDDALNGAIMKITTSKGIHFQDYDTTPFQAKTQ

Structure (SMILES) | activity change, negative = inhibition | Potency
Cc1ccc(S(=O)(=O)N(C)C)cc1NC(=O)/C=C/c1cccs1 | -12.9% (inactive) | 
CCOC(=O)C1=NO[C@@]2(C=C(Br)C(=O)[C@H]3O[C@H]32)C1 | -23% (inactive) | 
NC1CCN(O)C1=O (stereo unspecified) | -4.5% (inactive) | 
Cc1ccc(CN2C(=O)N/C(=C/c3cc(C)n(-c4ccccn4)c3C)C2=O)cc1 | -12.6% (inactive) | 
CC(=O)c1c(N2CCN(c3ccc(F)cc3)CC2)nc(=S)n(-c2ccccc2)c1C | -7.92% (inactive) | 
C/C(=N\NC(=O)Cc1ccc(F)cc1)c1ccc(F)cc1 | -3.27% (inactive) | 
N#Cc1ccccc1-n1c(N)c(C(=O)N2CCCC2)sc1=S |  | 25.1 µM (active)
Cc1ccc(C(=O)/C=C/Nc2ccc(S(=O)(=O)Nc3onc(C)c3C)cc2)cc1 | -26.4% (inactive) | 
CCN1C(=O)N[C@@H](CCc2ccccc2)C(C(=O)OC)=C1C | -3.92% (inactive) | 
O=c1[nH]n(-c2cccc(Cl)c2)c2ncccc12 |  | 6.31 µM (active)
CSCc1ccc(C(=O)Nc2cc(C)cc(C)c2)cc1 | -12.7% (inactive) | 
O=C(Cc1ccc(-c2ccccc2)cc1)NC(c1ccccc1)c1ccccc1 |  | 12.6 µM (active)
Cc1ccc(C(=O)N2CCN(C(=O)N3CCOCC3)CC2)cc1 | 3.86% (inactive) | 
O=C(NN1C(=O)C2C3C=CC(O3)C2C1=O)c1ccncc1 (stereo unspecified) | 2.88% (inactive) | 
COCCOC(=O)c1sc(=S)n(CCOC)c1N |  | 28.2 µM (active)
CCN(CC)c1ccc(C(=O)N/N=C(\C)c2cccc(OC)c2)cc1 | -8.48% (inactive) | 
CCN1CN(Cc2ccccc2)CNC1=S | -9.5% (inactive) | 
Cc1ccccc1NC(=O)CSC1=NCCN1 | -5.67% (inactive) | 
O=C1NC(c2ccccc2)=NC1(Nc1ccccn1)C(F)(F)F (stereo unspecified) | -0.712% (inactive) | 
CS(=O)(=O)N(Cc1ccc(Cl)cc1)c1ccc(C(=O)NCCSCc2ccco2)cc1 | -4.85% (inactive) | 
COc1cc2ccccc2cc1C(=O)Nc1ccc(S(=O)(=O)Nc2cc(C)on2)cc1 |  | 20 µM (active)

Structure (SMILES) | activity change, negative = inhibition | Potency
CCC(C)(C)c1ccc(Oc2ccc(NC(=O)COC(=O)C3=COCCO3)cc2)cc1 |  | 14.1 µM (active)
C/C=C/c1ccc(OCCOc2ccc(C=O)cc2OC)c(OC)c1 | -16.6% (inactive) | 
CCCN(CC1COc2ccccc2O1)C(=S)Nc1ccc(C)cc1 (stereo unspecified) | -7.28% (inactive) | 
Cc1cccc(Nc2ccccc2C(=O)NCc2ccco2)c1C | -6.4% (inactive) | 
COc1cc(OC)cc(C(=O)Nc2ccc(S(=O)(=O)Nc3cc(C)on3)cc2)c1 | -20.6% (inactive) | 
COc1cc(NS(=O)(=O)c2ccccc2)ccc1-n1nc(C)cc1C | -3.88% (inactive) | 
O=C1c2ccccc2C(O)N1Cc1ccccc1Cl (stereo unspecified) |  | 12.6 µM (active)
Cc1cc(=O)[nH]c(SCc2cccc(F)c2)n1 | -22.9% (inactive) | 
CCS(=O)(=O)n1nc(-c2ccccc2)nc1SCc1ccccc1 |  | 14.1 µM (active)
S=c1[nH]nc(-c2ccco2)n1/N=C/c1ccc(Br)s1 |  | 2.82 µM (active)
COC(=O)CCCC1=CC2=CC(=O)C(C)(OC(=O)c3cccs3)C(=O)C2=CN1c1ccc(CO)cc1 (stereo unspecified) | -7.14% (inactive) | 
O=C(Nc1ccccc1Cc1ccccc1)c1ccc2c(c1)SC1=NS(=O)(=O)CCN12 | -2.73% (inactive) | 
COc1ccc(N(C(=O)c2ccc(C)cc2)S(=O)(=O)c2cccs2)cc1 | -10% (inactive) | 
COc1ccc(/C=C(\C#N)C(=O)NCCCn2ccnc2)cc1 | -18.4% (inactive) | 
O=C(c1ccc(CSc2ccccc2)cc1)N1CCCCCC1 |  | 0.316 µM (active)
O=[N+]([O-])c1ccc(N/N=C2/CCCCC2c2ccccn2)c([N+](=O)[O-])c1 (stereo unspecified) | -4.22% (inactive) | 
COc1ccc(CC(=O)Nc2ccc(C(=O)NC(C)(C)C)cc2)cc1 | -10.9% (inactive) | 
CCCCOC(=O)Cn1c(=N)n(CCN(CC)CC)c2ccccc21 | -7.8% (inactive) | 
CCc1nnc(NC(=O)c2cccs2)s1 | -9.46% (inactive) | 
CCCC(=O)n1nc(-c2ccccc2)nc1N | -7.53% (inactive) | 
c1ccc(-n2ncc3c(N4CCCC4)ncnc32)cc1 | -12.9% (inactive) | 

Structure (SMILES) | activity change, negative = inhibition | Potency
CCN(CC)CCNCc1ccc(OCc2ccc(Cl)nc2)c(OC)c1 | -2.75% (inactive) | 
O=C(Oc1ccc([N+](=O)[O-])cc1)c1ccc(Cl)c(S(=O)(=O)N2CCCCC2)c1 | -21.8% (inactive) | 
CC1=C(C(N)=O)C(c2ccc3c(c2)OCO3)n2nc(-c3cccc(C)c3)nc2N1 (stereo unspecified) | -3.51% (inactive) | 
COc1ccc(C(=O)Nc2c(Cl)cc(Cl)cc2C(=O)N2CCC(C)CC2)cc1 | -13.4% (inactive) | 
Cc1cc2oc(C(=O)Nc3c(C)n(C)n(-c4ccccc4)c3=O)c(C)c2cc1Cl | -3.54% (inactive) | 
Cc1nn(Cc2ccc(F)cc2)c(C)c1NC(=O)c1cccnc1Cl | -10.3% (inactive) | 
COc1cccc(CNCCc2c[nH]c3ccccc23)c1OCc1ccccc1F | -4.46% (inactive) | 
Cc1cc(C)cc(NC(=S)NCCCN2CCOCC2)c1 | -3.2% (inactive) | 
CCSc1ccccc1C(=O)NCc1ccc(OC)cc1 |  | 2.51 µM (active)
COC(=O)c1cn(-c2ccccc2)nc1-c1cccnc1 | -1.05% (inactive) | 
CCCCc1cc2c(s1)CCCC/C2=N/O | -24.8% (inactive) | 
COC(=O)C1=C(C(=O)OC)[C@@H]2N(C)c3ccccc3[C@@]23C[C@@H](C(=O)OC)N(S(=O)(=O)c2cccs2)C3=N1 | -9.16% (inactive) | 
Cc1ccc(NC(=O)CSCC(=O)NC2CCCCC2)cc1 |  | 15.8 µM (active)
CCOc1ccc(C(=O)NC(C(=O)NCc2ccccn2)C(C)C)cc1 (stereo unspecified) | -8.11% (inactive) | 
COc1ccc(OCc2ccc(-c3nc4ccccc4c(=O)n3N)o2)cc1 | -2.6% (inactive) | 
CCCc1noc2c1/C(=N\O)CCC2 | -17.1% (inactive) | 
COc1ccc2c(c1)CCc1c(C(=O)N3CCc4ccccc4C3)noc1-2 |  | 17.8 µM (active)
COc1ccc(C(=O)ON=C2c3ccccc3-c3ccccc32)cc1OC | -23.4% (inactive) | 
COc1cc(Cl)c(C)cc1NC(=O)[C@@H]1CCCN1C(=O)c1cccs1 | -4.97% (inactive) | 
